Compound activity: PubChem, National Center for Advancing Translational Sciences (NCATS)
Bst PK mod – Pyruvate Kinase | purified pyruvate kinase, luminescence ATP production; ribose 5-phosphate activator present at AC10 | Potency, µM | 51,000 compounds, 1.2% hits | AID 361, 2006; in the data active means potency below about 11 µM; inconclusive means mostly about 12 µM to 25 µM;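 the screen sought inhibitors and activators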;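 further: scaled between full activation by ribose 5 phosphate and full inhibition by luteolin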
GBA activity – Glucocerebrosidase; Lysosomal acid glucosylceramidase (Homo sapiens), P04062; 48,000 compounds, 1.1% hits; purified enzyme, resorufin glucoside fluorescence (screen aimed at inhibitors), 20 min; Potency, µM; in the data active means potency below about 15 µM; inconclusive means mostly about 16 µM to 33 µM;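 further: the screen sought inhibitors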
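Compounds titrated against 0.2 nM normal enzyme, 30 uM resorufin beta-D-glucopyranoside substrate, citrate/phosphate buffer with taurocholate and tween-20, pH 5.9. Reaction ran 20 min at room temperature; fluorescence (Ex 548/Em 600) gave AC50.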
FLuc inh – qHTS Assay for Inhibitors of Firefly Luciferase; Luciferin 4-monooxygenase (Photinus pyralis), P08659; AID 411, 2009; 72,000 compounds, 2.2% hits; Potency, µM (top dose mostly 57.1 µM), for inactives: top-dose activity change, negative = inhibition, hits mostly inhibitors; purified firefly luciferase, luminescence, 8 min; active means well fitted inhibition curve with a large enough effect; inconclusive means small, poorly fitted or top-dose-only effect; further: on the % scale 0 is the no-effect control and ±100 the full control effect; nearly all actives have a fitted effect of over 40% in size
Target sequence (P08659 whole entry, looked up): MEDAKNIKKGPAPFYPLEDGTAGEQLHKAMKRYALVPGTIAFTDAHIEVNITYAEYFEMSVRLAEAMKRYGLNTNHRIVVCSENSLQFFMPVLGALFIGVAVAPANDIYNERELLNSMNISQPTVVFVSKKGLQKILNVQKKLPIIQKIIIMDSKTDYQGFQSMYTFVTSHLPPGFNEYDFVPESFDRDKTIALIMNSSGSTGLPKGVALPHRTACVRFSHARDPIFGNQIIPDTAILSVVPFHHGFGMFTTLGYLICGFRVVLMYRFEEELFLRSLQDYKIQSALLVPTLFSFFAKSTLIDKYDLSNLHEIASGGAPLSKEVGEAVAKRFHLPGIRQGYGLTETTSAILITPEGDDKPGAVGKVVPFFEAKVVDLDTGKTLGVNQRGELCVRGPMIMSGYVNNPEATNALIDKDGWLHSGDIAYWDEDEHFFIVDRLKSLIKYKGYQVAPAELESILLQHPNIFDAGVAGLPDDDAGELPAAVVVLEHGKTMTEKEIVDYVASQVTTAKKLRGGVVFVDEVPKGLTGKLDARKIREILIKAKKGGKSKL
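Luminescence read-out after 8 min at room temperature; enzyme reaction used luciferin plus 10 uM ATP (linear range) in imidazole buffer pH 7.2 with KCl, MgCl2, Tween 20 and BSA. Each sample was run as a titration.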
* hit, by the source's call; [ ] = another dose, or the depositor's remark. Sampled rows, rich in hits. Any-hit rate of the full collection: about 3.4%. Potency means the concentration at half of the fitted maximal effect.

For COc1cc2c(cc1NC(=O)CSCC(=O)O)oc1ccccc12 the results were Bst PK mod inactive, GBA activity >76.9 and FLuc inh -7.0%.
For COc1ccc(NC(=O)Nc2cc(C)ccn2)cc1 the results were FLuc inh 1.58µM*.
For COc1ccccc1N1CCN(S(=O)(=O)c2ccccc2)CC1 the results were Bst PK mod inconclusive, GBA activity >76.9 and FLuc inh -0.4%.
For COc1ccc2c(c1OC)C(=O)N(c1cccc(C(F)(F)F)c1)C2 the results were Bst PK mod inactive, GBA activity >76.9 and FLuc inh 12.6µM*.
For CCOc1ccc(NC(=O)c2ccc(N)cc2)cc1 the results were FLuc inh 12.6µM*.
For Nc1nc(Nc2ccccc2)nc2ccccc12 the results were Bst PK mod 5.47*, GBA activity inconclusive and FLuc inh 6.31µM*.
`CCOC(=O)c1cnc(-c2ccccc2)nc1N` gave Bst PK mod inactive, GBA activity >76.9 and FLuc inh 20µM*.
Screening OC[C@@H]1O[C@@H](n2cnc3c(N[C@@H]4C[C@@H]5CC[C@H]4C5)ncnc32)[C@@H](O)[C@H]1O returned FLuc inh -1.5%.
For CS(=O)(=O)c1ccc([C@H](O)[C@H](CF)NC(=O)C(Cl)Cl)cc1 the results were FLuc inh 10.2%[25.5 µM].
CS(=O)(=O)c1ccc2nc(NC(=O)C3COc4ccccc4O3)sc2c1 (stereo not drawn) was read as GBA activity >76.9 and FLuc inh inconclusive.
For Cc1ccc(Nc2nc(N)nc(CN3CCCCCC3)n2)c(C)c1 the results were Bst PK mod >57 and FLuc inh -0.1%.
O=C(Nc1cccnc1)c1cc2c(ccc3ccccc32)o1 was read as FLuc inh 3.98µM*.
`COc1cccc(Cn2c(=O)cnc3cnc(N(C)C)nc32)c1` gave FLuc inh 1.0%[11.4 µM].
For COC(=O)c1sc(NC(=O)c2ccoc2C)nc1C the results were Bst PK mod >57, GBA activity >76.9 and FLuc inh -7.8%.
Screening N#Cc1cccc(-c2nc3cnc(Nc4ccccc4)nc3n(C[C@H]3CCCO3)c2=O)c1 returned FLuc inh -1.2%[11.4 µM].
Screening CN1CCN(CCCNc2nc3ccccc3c3nc(-c4ccccc4)nn23)CC1 returned Bst PK mod 10*, GBA activity >76.9 and FLuc inh -4.0%.
Nc1ccn([C@H]2O[C@H](CO)[C@@H]3[O][Sn]([c]4ccccc4)([c]4ccccc4)[O][C@H]32)c(=O)n1 was read as FLuc inh 1.8%[11.4 µM].
C1CCN(CC[C@@H]2CCCCN2)CC1 was read as FLuc inh 0.0%[11.4 µM].
For COc1cc(OC)c2c(c1Cl)O[C@@]1(C2=O)[C@H](C)CC(=O)C[C@@H]1OC the results were FLuc inh 9.7%[25.5 µM].
Screening COc1ccc2c(c1)-c1nc(NC(=O)c3ccco3)sc1CC2 returned GBA activity >76.9 and FLuc inh -17.5%.
Screening Cn1cc(Br)c(C(=O)NC2CCCCC2)n1 returned Bst PK mod >57, GBA activity >76.9 and FLuc inh 0.0%.
Cc1cccc(Nc2nc(N)nc(CN3CCN(c4ccccc4F)CC3)n2)c1 was read as Bst PK mod >57, GBA activity 1.43* and FLuc inh 0.2%.
Screening S=C1NCN2CCN(CC2)CNC(=S)C(=S)NCN2CCN(CC2)CNC1=S returned FLuc inh 4.8%[11.4 µM].
`CC(=O)N1CCC2(CCN(Cc3ccc(C#N)cc3)CC2)CC1` gave FLuc inh 1.0%[11.4 µM].
Screening COC(=O)CCn1nnc(-c2ccc(C(C)C)cc2)n1 returned Bst PK mod >57, GBA activity >76.9 and FLuc inh 12.6µM*.
O=C(CN1C(=O)c2cccc3cccc1c23)NCC1CCCO1 (stereo not drawn) was read as Bst PK mod inconclusive, GBA activity >76.9 and FLuc inh 1.5%.
For O=C(Cn1cnc2c(cnn2-c2ccccc2)c1=O)N1CCCc2ccccc21 the results were Bst PK mod >57, GBA activity >76.9 and FLuc inh -0.7%.
COc1ccc(N2CCN(Cc3cc(=O)oc4c3ccc3ccccc34)CC2)cc1 was read as Bst PK mod >57, GBA activity 3.32* and FLuc inh 2.9%.
Screening O=C(CN1C(=O)c2cccc3cccc1c23)NCc1ccc2c(c1)OCO2 returned Bst PK mod 2.75*, GBA activity >76.9 and FLuc inh 1.5%.
N#Cc1cccc(-c2cc(NCc3cccs3)ncn2)c1 was read as FLuc inh -1.1%[2.29 µM].
`Cc1ccc(C(=O)Nc2ccncc2)o1` gave Bst PK mod >57 and FLuc inh -2.1%.
`Cc1ccc(Nc2nc(N3CCOCC3)c3ccccc3n2)cc1` gave FLuc inh -5.6%.
`N#Cc1ccc(CN2CC[C@@]3(CCCN(C(=O)c4ccco4)C3)C2)cc1` gave FLuc inh 1.0%[11.4 µM].
For COc1ccccc1CNc1nc(-c2ccccc2OC)nc2ccccc12 the results were FLuc inh -4.0%[2.29 µM].
`Cc1cc(N2CCCCC2)n2ncc(-c3ccccc3)c2n1` gave Bst PK mod 3.43*, GBA activity inconclusive and FLuc inh 3.98µM*.
`COc1cccc(Cn2c(=O)c(C)nc3cnc(OCc4ccccc4)nc32)c1` gave FLuc inh 1.0%[11.4 µM].
COc1ccc(CCNc2oc(COc3ccc(Br)cc3)nc2C#N)cc1OC was read as FLuc inh -6.5%.
For Cc1nnc(NC(=O)C2(c3ccccc3)CCOCC2)s1 the results were Bst PK mod >57, GBA activity >76.9 and FLuc inh -0.9%.
CCOc1ccc2nc(N3CCC(C(=O)N4CCN(C5CCCCC5)CC4)CC3)sc2c1 was read as FLuc inh 15.8µM*.
For CCCCN(CC)CCNS(=O)(=O)c1cccc2cccnc12 the results were FLuc inh -4.9%.
For O=S(=O)(c1cccc2c(Cl)cccc12)N1CCCNCC1 the results were FLuc inh -4.4%.
Screening CN1[C@@H]2CC(OC(=O)[C@H](CO)c3ccccc3)C[C@@H]1[C@H]1O[C@H]12 (stereo partly drawn) returned FLuc inh 2.5%.
COc1ccc(C(=O)N2CCC3(CC2)CN(c2ccc(-c4ccccc4)cc2)C3)cc1 was read as FLuc inh 2.1%[11.4 µM].
For Cn1c(-c2ccc(C(C)(C)C)cc2)n[nH]c1=S the results were FLuc inh -3.6%.
Screening COc1ccc(CCNc2oc(Cc3cccc4ccccc34)nc2C#N)cc1OC returned Bst PK mod 9.86*, GBA activity >76.9 and FLuc inh 2.4%.
Screening Cc1noc(C)c1-c1nc(NC2CC2)c2ccccc2n1 returned FLuc inh 1.3%[2.29 µM].
Cn1nnnc1SCc1ccc(C(=O)Nc2nccs2)cc1 was read as Bst PK mod 0.996*, GBA activity >76.9 and FLuc inh 1µM*.
C[C@@H]1NC(=O)[C@@H](C)COC(=O)[C@H](C)NC(=O)[C@@H](C)COC1=O was read as FLuc inh 2.1%[11.4 µM].
